Data: PubChem BioAssay AID651640 (Broad Institute, 2012)
“And” between values parts separate entries of the source, which are not always exact repeats. Equal entries are not always repeated. Hit rate of the full screen: of about 350,000 compounds, about 6,000 (1.7%) were called active. Another 5% or so got no clear call; they are omitted. No stated cut-off is given here; in the data, active means CPE inhibition above about 20% (passing the limit was not always enough); inconclusive means no clear call, values can overlap the other calls; tested in BHK-21 cells. What follows is part of a selection rich in actives, with near analogues and random picks from the rest. Where a structure was tested more than once in an assay, its records may differ in their call.

Assay: protection of cells from dengue 2 killing – plate reader, single concentration, primary screen (AID 651640);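 further: 0% = median of neutral control wells and 100% = median of positive control wells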
Settings: DENV2-infected cells, cytopathic effect rescue, at 9.99 µM, stronger effect = higher value

SMILES | CPE inhibition
Cc1cc(C)c(-c2c(O)c3ccccc3n(C)c2=O)c(C)c1 | 72% (active)
CO[C@H]1CN(C)C(=O)c2ccc(NC(=O)Nc3c(C)noc3C)cc2OC[C@@H](C)NC[C@H]1C | 1.98% (inactive)
CC(C)NC(=O)N(C)C[C@H]1Oc2ncc(-c3cccc(C#N)c3)cc2C(=O)N([C@@H](C)CO)C[C@H]1C | 1.79% (inactive)
CCNC(=O)C[C@@H]1CC[C@H]2[C@@H](COc3ccc(NC(=O)NC(C)C)cc3C(=O)N2C)O1 | -7.53% (inactive)
Cc1cccn2c(CN(C)C3CCCc4ccccc43)c(C(=O)N3CCOCC3)nc12 (stereo not given) | -1.26% (inactive)
CC(C)(C)[S@](=O)N1Cc2cc(C(=O)N3CCCCC3)nc(-c3cccc(Br)c3)c2[C@@H]1CCO | 41.3% (active)
COc1ccc(C(=O)NCCSc2ccccc2C)cc1 | -6.82% (inactive)
C[C@@H]1CCCCO[C@@H](CN(C)S(C)(=O)=O)[C@@H](C)CN([C@@H](C)CO)C(=O)c2cc(NS(=O)(=O)c3ccc(Cl)cc3)ccc2O1 | -9.73% (inactive)
Cc1noc(C)c1S(=O)(=O)N(C)C[C@@H]1OCCCC[C@H](C)Oc2ccc(NC(=O)NC3CCCCC3)cc2C(=O)N([C@@H](C)CO)C[C@H]1C | -11.4% (inactive)
CC(C)(O)C#Cc1ccc([C@H]2[C@@H](CO)N3CCCCN(C(=O)c4ccncc4)C[C@H]23)cc1 | 0.094% (inactive)
COc1ccccc1-c1sc2ccccc2c1C#CC1(O)CCCCC1 | -3.75% (inactive)
Nc1ncnc2c1ncn2[C@@H]1O[C@H](C(=O)N[C@@H](CCc2ccccc2)C(=O)N2CCCN(Cc3cccs3)CC2)[C@@H](O)[C@H]1O | -8.03% (inactive)
O=C(NCC1CC1)[C@@H]1[C@@H](CO)[C@@H]2Cn3c(ccc(-c4ccncc4)c3=O)[C@@H]2N1Cc1cocn1 | 6.32% (inactive)
COc1ccc(S(=O)(=O)N(C)C[C@@H]2Oc3ccc(NC(=O)Nc4c(C)noc4C)cc3C(=O)N([C@H](C)CO)C[C@@H]2C)cc1 | -4.21% (inactive) and 6.91% (inactive)
COc1cccc(-c2ccc3n(c2=O)C[C@H]2[C@H](CO)[C@@H](C(=O)N4CCCCC4)N(C)[C@@H]32)c1 | 5.67% (inactive)
COc1cccc(CNC(=O)CCN2C(=S)NC(C)(C)CC2C)c1 (stereo not given) | 8.33% (inactive)
CC(=O)N1[C@H](CO)[C@@H](c2ccccc2)[C@@H]1CN(CC(C)C)C(=O)c1ccccn1 | -9.41% (inactive)
COc1ccc(NC(=O)N(C)C[C@H]2OCCCC[C@H](C)Oc3ccc(NC(=O)c4ccncc4)cc3C(=O)N([C@H](C)CO)C[C@@H]2C)cc1 | 21.4% (active)
Cn1cnc(S(=O)(=O)N2C[C@@H]3N[C@H](C2)C3c2ccc(-c3ccccc3F)cc2)c1 (stereo not given in full) | 72.2% (active) and -4.36% (inactive)
CCC(=O)N1C[C@@H](C)[C@@H](OC)CN(C)C(=O)c2ccc(NC(=O)C3CCCCC3)cc2OC[C@@H]1C | -0.243% (inactive)
COc1ccc(NC(=O)Nc2ccc3c(c2)OC[C@@H](C)NC[C@@H](C)[C@H](OC)CN(C)C3=O)cc1 | -3.84% (inactive)
C[C@@H]1CCCCO[C@H](CN(C)S(=O)(=O)c2cccs2)[C@@H](C)CN([C@H](C)CO)C(=O)c2cc(NC(=O)Nc3ccccc3)ccc2O1 | 9.31% (inactive)
C[C@@H]1CN([C@H](C)CO)C(=O)c2cc(NC(=O)C3CCCCC3)ccc2O[C@@H]1CN(C)CC1CCCCC1 | 22.8% (active)
COc1ccc(S(=O)(=O)Nc2ccc3c(c2)CC(=O)N([C@H](C)CO)C[C@H](C)[C@H](CN(C)C(=O)Nc2ccccc2)O3)cc1 | -6.98% (inactive)

SMILES | CPE inhibition
[N-]=[N+]=Nc1ccccc1C[C@@]1(C(=O)NCc2ccccc2)N=C(c2ccc(OCCCO)cc2)O[C@@H]1c1ccccc1 | 33.8% (active)
CN(C)CC(=O)N1CCCCN2[C@@H](CO)[C@H](c3ccc(-c4cccnc4)cc3)[C@@H]2C1 | 33.3% (active)
C[C@H](CO)N1C[C@H](C)[C@@H](CN(C)C(=O)c2ccccc2)OCCCC[C@H](C)Oc2ccc(NC(=O)c3ccccc3)cc2C1=O | 13.1% (inactive)
CC(C)NC(=O)N1[C@H](CO)[C@@H]2c3ccccc3N(C(=O)c3ccccc3F)C[C@@H]21 | 54.6% (active)
C[C@@H]1CN([C@H](C)CO)C(=O)Cc2cc(NC(=O)C3CC3)ccc2O[C@H]1CN(C)Cc1ccc(Cl)c(Cl)c1 | -2.59% (inactive)
COC(=O)C[C@@H]1C[C@H]2c3cc(NC(=O)NC4CCCC4)ccc3O[C@H]2[C@H](CO)O1 | 0.692% (inactive)
C[C@@H]1CN([C@@H](C)CO)C(=O)c2cc(-c3cncnc3)cnc2O[C@@H]1CN(C)C(=O)c1ccccc1F | 16.7% (inactive)
O=C(C[C@H]1CC[C@@H]2[C@H](COC[C@H](O)CN2S(=O)(=O)c2ccc(Cl)cc2)O1)N[C@@H]1CCN(Cc2ccccc2)C1 | -1.97% (inactive)
COc1ccc(-c2ccc3c(c2)[C@H]2[C@H](CCN2C(=O)c2ccc4c(c2)OCO4)[C@@H](CO)N3)cc1 | -26.6% (inactive)
CN(C)C(=O)C[C@@H]1C[C@@H]2c3cc(NC(=O)NC4CCCCC4)ccc3O[C@@H]2[C@H](CO)O1 | -9.26% (inactive)
COc1ccc(CCNC(=S)N2CCN(S(=O)(=O)c3ccc(F)cc3)CC2)cc1 | 53.1% (active)
CCCNC(=O)Nc1ccc2c(c1)OC[C@H](C)N(Cc1ccccc1)C[C@H](C)[C@H](OC)CN(C)C2=O | 14.2% (inactive)
COC(=O)C[C@@H]1CC[C@@H]2[C@H](COc3ccc(NS(=O)(=O)c4ccccc4F)cc3C(=O)N2C)O1 | 1.86% (inactive)
CO[C@H]1CN(C)C(=O)c2ccc(NC(=O)c3cccc(F)c3)cc2OC[C@@H](C)N(C(C)=O)C[C@@H]1C | -2.36% (inactive)
COCC#Cc1ccc([C@@H]2[C@@H](CO)N3C(=O)CN(C(=O)C4CCCC4)C[C@@H]23)cc1 | -7.7% (inactive)
CN1CCN(CC(=O)Nc2cccc([N+](=O)[O-])c2)CC1 | -4.21% (inactive)
O=C(O)/C=C/c1cn(-c2ccccc2)nc1-c1cccs1 | 21.7% (active)
CCCN1C(=O)c2[nH]nc(-c3ccccc3)c2C1c1ccccc1 (stereo not given) | 1.19% (inactive)
C[C@H]1CN([C@@H](C)CO)C(=O)c2cccc(NC(=O)C3CCCCC3)c2O[C@H]1CN(C)Cc1ccc(C(F)(F)F)cc1 | 12.9% (inactive)
C[C@H]1CN([C@@H](C)CO)C(=O)c2cc(NC(=O)C3CC3)ccc2O[C@@H]1CN(C)S(=O)(=O)c1cn(C)cn1 | -4.92% (inactive)
CCN1[C@@H]2Cn3c(ccc(-c4cccc(OC)c4)c3=O)[C@H]1[C@@H](C(=O)N(C)C)[C@@H]2CO | -1.41% (inactive)
COc1ccccc1CN1CC[C@@H]2[C@@H](CO)Nc3ccc(C#Cc4ccccc4)cc3[C@@H]21 | -32.6% (inactive)
C[C@@H]1CCCCO[C@H](CN(C)CC2CC2)[C@@H](C)CN([C@H](C)CO)C(=O)c2cc(NC(=O)Cc3ccccc3)ccc2O1 | 13.5% (inactive)
CN1c2ccc(Br)cc2[C@@H]2[C@@H](CCN2C(=O)Cc2ccccc2)[C@@H]1CO | 0.742% (inactive)

SMILES | CPE inhibition
COc1ccc2c3c([nH]c2c1)[C@H](CO)N(C(=O)Nc1ccc(F)cc1)CC31CN(S(=O)(=O)c2cccc(F)c2)C1 | 1.82% (inactive)
CCO[C@@H]1OC(C(=O)NCc2nc3ccccc3[nH]2)=C[C@H](C2CCCCC2)[C@H]1CCCO | 5.22% (inactive)
CC(C)C1C(=O)N(Cc2cn(CCC3OCCO3)nn2)CCS(=O)(=O)N1Cc1ccc(-c2ccccc2C(F)(F)F)cc1 (stereo not given) | -6.47% (inactive)
Cc1noc(C)c1S(=O)(=O)Nc1ccc2c(c1)CC(=O)N([C@@H](C)CO)C[C@@H](C)[C@@H](CN(C)C(=O)Nc1ccc(C(F)(F)F)cc1)O2 | 46.5% (active)
CNC[C@@H]1Oc2cc(C#CC3(O)CCCC3)ccc2S(=O)(=O)N([C@@H](C)CO)C[C@H]1C | 12.4% (inactive)
CCOC(=O)[C@]12CCCC=C1N(Cc1ccc3c(c1)OCO3)C(=O)[C@H](CC(=O)NCc1cccs1)C2 | 66.5% (active)
CC(C)NC(=O)NCC[C@H]1CC[C@@H](NS(=O)(=O)c2ccc(Oc3ccccc3)cc2)[C@@H](CO)O1 | -1.61% (inactive)
C/C=C/c1ccc([C@@H]2[C@H](CO)N(C(=O)c3cnccn3)C23CN(C(C)=O)C3)cc1 | 3.48% (inactive)
O=C(NCC[C@H]1CC[C@@H](NC(=O)C2CCCCC2)[C@@H](CO)O1)c1ccc(F)cc1 | 50.9% (active)
O=C(NCc1ccccc1)[C@H]1CCCN1C(=O)[C@@H]1CCCN1C(=O)c1ccc(Cl)cc1Cl | 40.8% (active)
C[C@H]1CN([C@@H](C)CO)C(=O)c2cccc(NC(=O)Nc3ccccc3)c2O[C@H]1CN(C)C(=O)Nc1cccc2ccccc12 | 3.97% (inactive)
O=C([C@@H]1[C@@H](CO)[C@@H]2Cn3c(ccc(-c4cncnc4)c3=O)[C@@H]2N1C(=O)C1CCC1)N1CCCCC1 | -0.056% (inactive)
O=C(Nc1cccc(Cl)c1)N1C[C@@H]2[C@H](c3ccccc31)[C@H](CO)N2Cc1ccncc1 | -4.1% (inactive)
COc1ccc(NC(=O)N(C)C[C@H]2Oc3ccc(NS(=O)(=O)c4cccs4)cc3C(=O)N([C@@H](C)CO)C[C@H]2C)cc1 | -6.98% (inactive)
C[C@H]1CN([C@@H](C)CO)S(=O)(=O)c2ccc(C#Cc3ccncc3)cc2O[C@@H]1CN(C)C(=O)Nc1ccc2c(c1)OCO2 | 13.3% (inactive)
C[C@H](O)C#Cc1ccc([C@H]2[C@H](CO)N3CCCCN(C(=O)c4ccc(F)cc4)C[C@@H]23)cc1 | 41.2% (active)
C[C@@H]1CCCCO[C@@H](CN(C)Cc2ccncc2)[C@H](C)CN([C@@H](C)CO)C(=O)c2cc(NS(=O)(=O)c3ccccc3)ccc2O1 | -0.228% (inactive)
CNC[C@@H]1Oc2cc(C#CC3CCCC3)ccc2S(=O)(=O)N([C@@H](C)CO)C[C@@H]1C | 3.46% (inactive)
COc1cccc(-c2ccc3n(c2=O)C[C@@H]2[C@@H](CO)[C@H](C(=O)NCC4CC4)N(C(=O)NC(C)C)[C@H]32)c1 | 13.2% (inactive)
C[C@@H](O)C#Cc1ccc([C@H]2[C@H](CO)N3CCCCN(C(=O)c4ccc(F)cc4)C[C@@H]23)cc1 | 22.8% (active)
COc1ccc(OC)c(C(=O)c2ccc(Cl)cc2)c1 | 1.87% (inactive)
CC(C)C#Cc1ccc([C@H]2[C@H](CO)N3CCCCN(C(=O)c4ccc(F)cc4)C[C@@H]23)cc1 | 10.5% (inactive)
